According to PubChem BioAssay:
Activity calls are given as the source filed them.

What was measured:
[1] = optical density shifts of acrAB sulA E. coli – strain DRC41, OD650, 48 h, E. coli filamentation inducer project, primary screen (AID 1152); settings: higher = more signal, called active from +8 up or from −8 down;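 note: E. coli MC1000 strain DRC41 lacking acrAB efflux pump and sulA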
[2] = probe aLefty1 binding on compound microarray – biochemical, small-molecule microarray, 635/667 nm fluorescence, primary screen (AID 1153); settings: higher = more signal;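 note: score merges spot fluorescence with signal-to-noise ratio from the scanned slide images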
[3] = plasmodial surface anion channel blockers, osmotic lysis – cell-based, P. falciparum Indochina, OD700, 1 h, primary screen (AID 1154); settings: P. falciparum Indochina infected RBC osmotic lysis, higher = more signal, called active from +8 up or from −8 down
[4] = plasmodial surface anion channel blockers, osmotic lysis – cell-based, P. falciparum Indochina, OD700, 2 h, primary screen (AID 1155);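 note: lysis reports solute entry through the parasite surface anion channel PSAC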; settings: P. falciparum Indochina infected erythrocytes, higher = more signal, called active from +8 up or from −8 down
[5] = changes in parasitized red cell lysis, either direction – P. falciparum Indochina, OD700, 3 h, PSAC antagonist project, primary screen (AID 1156); settings: P. falciparum-infected erythrocytes, osmotic lysis, higher = more signal, called active from +8 up or from −8 down
[6] = plasmodial surface anion channel blockers, osmotic lysis – cell-based, P. falciparum Indochina, OD700, 18 h, primary screen (AID 1157); settings: P. falciparum Indochina infected erythrocytes, osmotic lysis OD700, 18 h; higher = more signal, called active from +8 up or from −8 down
[7] = S6 kinase pathway phospho-S6 level changes – cell-based, A549, cytoblot, luminescence, serum-stimulated, primary screen (AID 1158); settings: 5 h, higher = more signal;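 note: serum-stimulated A549 lung adenocarcinoma cells; signal is phosphorylated S6 detected by cytoblot immunostaining with HRP secondary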
[8] = biological target: NADPH oxidase 2 (Homo sapiens) (UniProt P04839); assay: compounds shifting NOX2 Amplex Red fluorescence – cell-based, HEK293-NOX2, PMA-stimulated, NOX inhibitor project, primary screen (AID 1159); settings: 45 min, higher = more signal, called active from +8 up or from −8 down; note: test concentration not given here
[9] = biological target: NADPH oxidase 4 (Homo sapiens) (UniProt Q9NPH5); assay: compounds shifting NOX4 Amplex Red fluorescence – cell-based, HEK293-NOX4, tetracycline-induced, NOX inhibitor project, primary screen (AID 1160); settings: HEK293-NOX4, Amplex Red H2O2 fluorescence, 45 min; higher = more signal, called active from +8 up or from −8 down
[10] = biological target: NADPH oxidase 5 (Homo sapiens) (UniProt Q96PH1); assay: compounds shifting NOX5 Amplex Red fluorescence – cell-based, HEK293-NOX5, NOX inhibitor project, primary screen (AID 1161); settings: HEK293-NOX5, ionomycin, 45 min, higher = more signal
Sequence of NADPH oxidase 5 (Homo sapiens) (Q96PH1 whole entry, looked up): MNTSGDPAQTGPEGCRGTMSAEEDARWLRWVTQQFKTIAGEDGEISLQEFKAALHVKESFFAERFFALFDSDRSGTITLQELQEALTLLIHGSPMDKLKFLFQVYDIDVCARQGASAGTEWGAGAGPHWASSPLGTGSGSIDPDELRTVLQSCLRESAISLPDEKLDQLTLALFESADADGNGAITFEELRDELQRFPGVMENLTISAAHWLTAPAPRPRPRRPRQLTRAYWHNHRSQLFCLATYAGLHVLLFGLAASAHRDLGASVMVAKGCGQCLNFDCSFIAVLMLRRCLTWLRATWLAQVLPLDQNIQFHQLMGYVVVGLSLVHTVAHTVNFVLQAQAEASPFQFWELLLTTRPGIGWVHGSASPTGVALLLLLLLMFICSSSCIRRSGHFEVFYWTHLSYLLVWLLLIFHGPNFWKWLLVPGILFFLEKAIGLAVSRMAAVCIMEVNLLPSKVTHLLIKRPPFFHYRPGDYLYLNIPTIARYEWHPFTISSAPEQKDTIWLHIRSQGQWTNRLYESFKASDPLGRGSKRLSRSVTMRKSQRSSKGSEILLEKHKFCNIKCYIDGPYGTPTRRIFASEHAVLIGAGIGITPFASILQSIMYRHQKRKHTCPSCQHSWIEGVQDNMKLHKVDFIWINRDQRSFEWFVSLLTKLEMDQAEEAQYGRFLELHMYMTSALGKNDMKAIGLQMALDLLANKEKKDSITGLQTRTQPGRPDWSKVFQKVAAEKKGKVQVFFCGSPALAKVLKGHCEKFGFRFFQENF

Sequence of NADPH oxidase 2 (Homo sapiens) (P04839 whole entry, looked up): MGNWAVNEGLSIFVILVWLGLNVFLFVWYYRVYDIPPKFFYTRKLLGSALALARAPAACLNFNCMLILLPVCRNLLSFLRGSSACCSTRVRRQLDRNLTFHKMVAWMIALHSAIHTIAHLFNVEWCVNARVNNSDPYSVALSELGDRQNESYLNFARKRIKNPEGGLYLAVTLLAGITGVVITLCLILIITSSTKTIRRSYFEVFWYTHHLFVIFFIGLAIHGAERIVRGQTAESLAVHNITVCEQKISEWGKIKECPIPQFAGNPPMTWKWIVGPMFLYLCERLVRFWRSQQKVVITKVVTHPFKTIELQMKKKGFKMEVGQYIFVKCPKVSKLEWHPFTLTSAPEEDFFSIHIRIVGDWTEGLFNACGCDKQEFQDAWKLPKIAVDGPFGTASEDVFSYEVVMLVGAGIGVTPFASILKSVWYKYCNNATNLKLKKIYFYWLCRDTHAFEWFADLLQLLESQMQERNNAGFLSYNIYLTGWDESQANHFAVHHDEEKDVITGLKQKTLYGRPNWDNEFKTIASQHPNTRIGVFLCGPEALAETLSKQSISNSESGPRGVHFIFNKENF
Sequence of NADPH oxidase 4 (Homo sapiens) (Q9NPH5 whole entry, looked up): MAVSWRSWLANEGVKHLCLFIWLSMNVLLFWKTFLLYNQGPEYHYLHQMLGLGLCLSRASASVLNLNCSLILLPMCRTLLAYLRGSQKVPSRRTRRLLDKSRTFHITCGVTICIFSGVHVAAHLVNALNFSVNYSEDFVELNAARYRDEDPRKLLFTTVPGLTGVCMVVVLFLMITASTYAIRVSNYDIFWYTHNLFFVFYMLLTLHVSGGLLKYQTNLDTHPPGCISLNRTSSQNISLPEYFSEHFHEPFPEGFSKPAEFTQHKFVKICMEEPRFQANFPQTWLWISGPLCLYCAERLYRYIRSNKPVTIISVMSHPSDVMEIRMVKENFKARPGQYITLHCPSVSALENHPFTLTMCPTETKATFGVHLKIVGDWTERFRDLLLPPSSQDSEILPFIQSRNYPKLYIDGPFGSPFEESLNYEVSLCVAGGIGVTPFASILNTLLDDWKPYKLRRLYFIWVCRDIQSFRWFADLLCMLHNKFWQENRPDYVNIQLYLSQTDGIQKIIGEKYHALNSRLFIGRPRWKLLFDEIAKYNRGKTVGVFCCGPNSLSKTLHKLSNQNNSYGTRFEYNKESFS

Row | SMILES | z-score [1] | composite z-score [2] | z-score [3] | z-score [4] | z-score [5] | z-score [6] | z-score [7] | z-score [8] | z-score [9] | z-score [10]
1 | CCCNC(=O)OC[C@H]1O[C@H](CCON=C[C@@H](OC)[C@H](C)C=CCC(=O)OC)C=C[C@@H]1Oc1ccc(OC)cc1 | -0.042 (inactive) | 0.0889 | 4.4 (inactive) | 0.143 (inactive) | -0.0652 (inactive) | 0.368 (inactive) | 0.0604 | -1.56 (inactive) | 0.00725 (inactive) | -2.76
2 | CC(CCN1CCCCc2nc(C)c(C)cc21)=NOC(C)CN1CCCc2nc(C)c(C)cc21 (stereo not given) | -1.7 (inactive) | 0.79 | 1.6 (inactive) | 0.549 (inactive) | -0.19 (inactive) | 0.488 (inactive) | -0.569 | -1 (inactive) | 0.11 (inactive) | -1.79
3 | C#CCCCON=C1C[C@@H](O)[C@@H](O)[C@@H]2[C@@H]3C(=O)N(Cc4ccccc4)C(=O)[C@@H]3CC[C@H]12 | 0.362 (inactive) | -0.111 | 1.38 (inactive) | -0.506 (inactive) | 0.659 (inactive) | -1.29 (inactive) | 0.69 | 0.162 (inactive) | 0.196 (inactive) | -0.36
4 | CC(C)[C@@H](OCc1ccccc1)[C@H](C)C=NOC[C@@H](C)[C@H](OCc1ccccc1)C(C)C | 0.52 (inactive) | 0.233 | 0.641 (inactive) | 0.369 (inactive) | -0.423 (inactive) | -0.222 (inactive) | -0.591 | -0.537 (inactive) | -0.184 (inactive) | -0.948
5 | [N-]=[N+]=Nc1ccccc1C[C@@]1(C(N)=O)N=C(c2ccc(OCCCO)cc2)O[C@@H]1c1ccccc1 | -0.307 (inactive) | 0.506 | 27.3 (active) | 22.4 (active) | 2.73 (inactive) | 2.47 (inactive) | 1.4 | -2.2 (inactive) | 0.249 (inactive) | -1.75
6 | CCOC(=O)CCN1C(=O)[C@H]2[C@H]3[C@H](O)[C@H](O)CC(=NNC(=O)OCc4ccc(OC)cc4)[C@@H]3CC[C@H]2C1=O | 0.0393 (inactive) | 0.0288 | 6.59 (inactive) | 1.07 (inactive) | -0.495 (inactive) | 0.353 (inactive) | -0.587 | -3.2 (inactive) | -0.169 (inactive) | -0.974
7 | CO[C@@H]1COC(=O)CC=C[C@@H](C)[C@@H]2C=C[C@H](O)[C@@H](COC(=O)[C@H](C)NC(=O)CC=C[C@H]1C)O2 | 0.457 (inactive) | -0.626 | -0.761 (inactive) | -1.27 (inactive) | 0.564 (inactive) | -2.4 (inactive) | -0.309 | -0.573 (inactive) | 0.165 (inactive) | 0.605
8 | CC=CC1=C(CO)[C@H](O)[C@H]2O[C@H]2[C@H]1O | -0.147 (inactive) | -0.45 | -0.528 (inactive) | -0.52 (inactive) | -0.382 (inactive) | -0.342 (inactive) | 0.318 | 1.94 (inactive) | -1.82 (inactive) | -0.768
9 | O=C1O[C@@H](c2ccccc2)[C@@H](c2ccccc2)N2[C@@H](c3ccccc3OCCO)[C@]3(C(=O)Nc4ccc(C#CCCO)cc43)[C@@H](C(=O)O)[C@H]12 | 0.0825 (inactive) | 1.66 | 1.32 (inactive) | -2.1 (inactive) | 0.152 (inactive) | -2.06 (inactive) | 1.47 | 0.559 (inactive) | -0.438 (inactive) | -0.847
10 | COCC(=C=CC[C@@H](O)c1ccccc1OCCO)CCO | 0.825 (inactive) | -0.0501 | 2.69 (inactive) | -0.0233 (inactive) | 0.454 (inactive) | 0.16 (inactive) | 0.613 | 1.64 (inactive) | 0.992 (inactive) | -0.132
11 | C#CCCCON=C1C[C@@H](O)[C@@H](O)[C@@H]2[C@@H]3C(=O)N(CCC(=O)OCC)C(=O)[C@@H]3CC[C@@H]12 | 0.425 (inactive) | 0.309 | 16.5 (active) | 1.47 (inactive) | 0.146 (inactive) | 0.404 (inactive) | 0.194 | -9.69 (active) | 0.556 (inactive) | 0.618
12 | COC(=O)[C@H](C)NC(=O)CCC1CC(OC(=O)NCCc2ccc(F)cc2)CC2(CCCC(COC(=O)NCCc3ccc(Cl)cc3)O2)O1 (stereo not given in full) | 0.954 (inactive) | -0.0464 | 1.83 (inactive) | 0.316 (inactive) | -0.0413 (inactive) | 0.2 (inactive) | 0.0808 | 0.431 (inactive) | 0.778 (inactive) | 0.612
13 | CCOc1ccc(N2C(=O)/C(=C/C=C/c3ccccc3OC)S(=O)(=O)C2c2cccc([N+](=O)[O-])c2)cc1 (stereo not given) | 3.21 (inactive) | -0.0193 | 1.03 (inactive) | 0.282 (inactive) | -1.1 (inactive) | -1.04 (inactive) | 2.38 | 0.5 (inactive) | 0.389 (inactive) | 1.49
14 | CC(CCN1CCCCc2nc(C)c(C)cc21)=NOC(C)CN1CCCCc2nc(C)c(C)cc21 (stereo not given) | -2.08 (inactive) | 0.235 | 1.38 (inactive) | 0.329 (inactive) | 0.964 (inactive) | 0.587 (inactive) | -0.839 | -1.47 (inactive) | -3.07 (inactive) | -1.31
15 | COc1ccc(COC(=O)NN=C2C[C@@H](O)[C@@H](O)[C@@H]3[C@@H]4C(=O)N(Cc5ccc6c(c5)OCO6)C(=O)[C@@H]4CC[C@@H]23)cc1 | 0.306 (inactive) | 1.15 | 11.8 (active) | 0.801 (inactive) | 0.819 (inactive) | -1.17 (inactive) | 1.27 | -0.377 (inactive) | 0.343 (inactive) | 0.964
16 | CO[C@H]1COC(=O)[C@H](C)COC(=O)CC=C[C@@H](C)[C@H](OC)COC(=O)CC=C[C@@H]1C | 0.738 (inactive) | -0.196 | -0.654 (inactive) | -0.285 (inactive) | -0.654 (inactive) | -0.188 (inactive) | 0.648 | -0.347 (inactive) | 0.0281 (inactive) | 0.625
17 | Cc1cc2c(c(=O)o1)[C@H](O)[C@H]1O[C@H]1C2=O | -0.743 (inactive) | -0.237 | -0.228 (inactive) | 0.496 (inactive) | 0.716 (inactive) | 0.0033 (inactive) | -0.573 | 1.67 (inactive) | -1.04 (inactive) | -1.39
18 | C[C@@H]1C=CCC(=O)OC[C@H](C)C(=O)N[C@@H](C)C(=O)OC1 | 0.811 (inactive) | -0.0104 | 0.378 (inactive) | 0.371 (inactive) | 0.623 (inactive) | 0.342 (inactive) | -0.276 | -0.727 (inactive) | 0.527 (inactive) | 0.619
19 | CCOC(=O)NN=C1C[C@@H](O)[C@@H](O)[C@@H]2[C@@H]3C(=O)N(C4CCCCC4)C(=O)[C@@H]3CC[C@@H]12 | -0.0671 (inactive) | -0.147 | 1.61 (inactive) | 0.0554 (inactive) | -1.02 (inactive) | -0.039 (inactive) | 0.492 | -0.000129 (inactive) | 0.328 (inactive) | -0.121
20 | CC(C)[Si]1(C(C)C)O[C@@H](c2ccccc2)c2cc(C3CC3)nc(-c3ccccc3)c21 | -1.02 (inactive) | -0.108 | 1.27 (inactive) | 0.389 (inactive) | -0.0854 (inactive) | -0.0349 (inactive) | 0.19 | -0.305 (inactive) | 0.504 (inactive) | 0.0972
21 | COC(=O)[C@H](C)NC(=O)CCC1CC(OC(=O)NCc2cccc3ccccc23)CC2(CCCC(COC(=O)NCCc3ccc(Cl)cc3)O2)O1 (stereo not given in full) | 0.434 (inactive) | -0.375 | 0.119 (inactive) | -0.214 (inactive) | -0.801 (inactive) | -0.193 (inactive) | 0.362 | 0.779 (inactive) | 1.18 (inactive) | 1.55
22 | CN(C)c1ccc(C(O)C2C=CC3C(=O)N(c4ccccc4)C(=O)C3N2Nc2ccccc2F)cc1 (stereo not given) | -1.4 (inactive) | 0.284 | 4.37 (inactive) | 1.2 (inactive) | 0.252 (inactive) | 0.586 (inactive) | -0.288 | -2.5 (inactive) | -4.43 (inactive) | -3.99
23 | COC(=O)CC=C[C@H](C)[C@H](CO)NS(=O)(=O)c1ccc(C)cc1 | -1.48 (inactive) | -0.221 | 0.251 (inactive) | -0.085 (inactive) | -0.206 (inactive) | -0.119 (inactive) | -0.497 | 1.48 (inactive) | 0.227 (inactive) | -0.484
24 | CC(C)CON=C1C[C@@H](O)[C@@H](O)[C@@H]2[C@@H]3C(=O)N(C[C@@H]4CCCO4)C(=O)[C@@H]3CC[C@H]12 | 0.165 (inactive) | -0.0559 | 0.0811 (inactive) | 0.449 (inactive) | -0.425 (inactive) | -0.0131 (inactive) | -0.383 | 0.202 (inactive) | 0.313 (inactive) | -0.61
25 | O=C1O[C@@H](c2ccccc2)[C@@H](c2ccccc2)N2[C@@H](c3ccc(O)cc3)[C@]3(C(=O)Nc4ccccc43)[C@@H](C(=O)O)[C@H]12 | 0.772 (inactive) | -0.0536 | 1.41 (inactive) | -0.968 (inactive) | 1.11 (inactive) | -1.77 (inactive) | 1.87 | -0.215 (inactive) | -0.652 (inactive) | 0.0434
26 | O=C1c2ccccc2[C@@]2(Cc3ccccc3N(C3CC3)C2=O)[C@H](c2ccc(CO)cc2)N1Cc1ccccc1C(F)(F)F | -0.262 (inactive) | 0.566 | 0.949 (inactive) | -0.28 (inactive) | -0.31 (inactive) | -1.41 (inactive) | 1.01 | 0.136 (inactive) | -1.4 (inactive) | -0.129
27 | CC(C)OC(=O)C=C1C[C@@H](c2ccc(C#N)cc2)O[C@@H](c2ccc(C#N)cc2)O1 | 0.197 (inactive) | 0.474 | 8.57 (active) | 0.848 (inactive) | 0.78 (inactive) | 0.439 (inactive) | -0.342 | -0.669 (inactive) | -1.02 (inactive) | -0.607
